TGFb inhibitor: TGF-b pathway inhibition; HepG2 CAGA-GFP TGF-b/SMAD3 reporter, GFP fluorescence, 18 h; TGF-beta stimulated, 500 pg/mL final; Potency, µM (titrated, usually from 46.1 µM), inactives show top-dose activity, negative = inhibition, usual class: inhibitors; 1.2% of 410,000 active; also: % is scaled to controls: 0 for no effect and ±100 for the full control effect; nearly all actives have a fitted effect of over 65% in size
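Read-out: total well GFP (ex488/em500-530) summed from mean per-cell fluorescence. Cells: HEPG2 CAGA-GFP, 1% FBS DMEM, 18 h at 37 degrees C with 500 pg/mL final TGF-beta. Unstimulated wells served as the full-inhibition control; stimulated DMSO wells = 0%.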
ALOX12 inh: ALOX12 (human) lipoxygenase inhibition. Potency, µM (doses to about 108 µM), for inactives: at the highest dose activity change, negative = inhibition, actives largely listed as inhibitors. purified 12hLO, xylenol orange hydroperoxide absorbance. P18054. AID 1671190. 1.1% of 580,000 active; also: % is scaled to controls: 0 for no effect and ±100 for the full control effect
Target sequence (P18054 whole entry, looked up): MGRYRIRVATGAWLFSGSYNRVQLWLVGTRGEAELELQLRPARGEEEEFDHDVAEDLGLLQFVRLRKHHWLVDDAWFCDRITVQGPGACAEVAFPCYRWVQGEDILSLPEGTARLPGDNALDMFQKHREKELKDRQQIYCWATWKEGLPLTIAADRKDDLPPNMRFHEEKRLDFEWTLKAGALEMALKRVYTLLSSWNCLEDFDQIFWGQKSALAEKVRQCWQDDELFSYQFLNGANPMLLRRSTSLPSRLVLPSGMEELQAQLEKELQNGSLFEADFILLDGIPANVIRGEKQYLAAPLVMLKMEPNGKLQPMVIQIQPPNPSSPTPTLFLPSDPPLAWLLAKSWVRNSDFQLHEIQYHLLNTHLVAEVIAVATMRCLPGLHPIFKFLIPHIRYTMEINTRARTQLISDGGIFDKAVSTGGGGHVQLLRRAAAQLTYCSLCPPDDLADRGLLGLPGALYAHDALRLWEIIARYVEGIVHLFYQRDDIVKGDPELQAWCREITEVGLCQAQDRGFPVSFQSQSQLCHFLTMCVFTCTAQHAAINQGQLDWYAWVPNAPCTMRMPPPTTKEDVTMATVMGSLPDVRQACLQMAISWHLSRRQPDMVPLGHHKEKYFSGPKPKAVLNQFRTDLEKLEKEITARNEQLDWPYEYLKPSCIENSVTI
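Purified human 12hLO at 150 nM in 25 mM Hepes, 0.01% Triton X-100, pH 7.0, preincubated 15 min at room temperature with compound. Reaction started with 40 uM arachidonic acid, 30 min at room temperature. Hydroperoxide measured by Fe-xylenol orange, 573/405 nm absorbance ratio.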
S2 tox: reduces viability in counter-screen for ATXN expression inhibitors; S2 cells (HEK-293 line with an ATXN2-luciferase reporter) viability, CellTiter-Fluor protease fluorescence, 24 h; Potency, µM (doses to about 56.7 µM), actives largely listed as cytotoxic; 0.49% of 400,000 active; also: nearly all actives have a fitted effect of over 40% in size
ATXN2 expr inh: ATXN2 expression inhibition | Potency, µM (doses to about 57 µM), inactives show top-dose activity change, negative = inhibition, actives largely listed as inhibitors | HEK-293 ATXN2-luciferase reporter, luminescence, 24 h | 0.72% of 360,000 active; also: % is scaled to controls: 0 for no effect and ±100 for the full control effect; nearly all actives have a fitted effect of over 55% in size
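ATXN2-luciferase reporter cells (luciferase flanked by upstream and downstream ATXN2 gene portions) were treated 24 h at 37 °C with compounds at up to 57 uM. SteadyGlo luminescence gave expression; GF-AFC fluorescence gave viability.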
HepG2 tox: HepG2 cytotoxicity, counter-screen for TGF-b inhibitors | Potency, µM (top dose mostly 46.1 µM), without a hit: at the top dose activity change, negative = cytotoxicity, usual class: cytotoxic | HepG2 CAGA-GFP viability, ATP luminescence, 18 h | 0.76% of 410,000 active
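HepG2 CAGA-GFP cells (1000/well, DMEM with 1% FBS) received compound, then TGF-beta at 500 pg/mL final, and were incubated 18 hours at 37 degrees C. Viability was read by CellTiter-Glo luminescence. Media-only wells were set as complete cell-killing and DMSO as no toxicity.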
An asterisk follows results filed as active; i = inactive; u = inconclusive; x = no result given; [ ] = remark or other dose. Rows were chosen to be rich in hits. Some 2.7% of all compounds tested hit in one or more screens of this group. Calls follow the shape of the dose curve; as a rule, active = well fitted curve in the direction sought with a large enough effect; inconclusive = small, poorly fitted or top-dose-only effect, or another doubt; inactive = no such curve, though single readings can be large; an effect the other way counts as inactive or inconclusive. Potency is read from the fitted curve at half-maximal effect.

SMILES	TGFb inhibitor	ALOX12 inh	S2 tox	ATXN2 expr inh	HepG2 tox
O=C(NC(Cc1c[nH]c2ccccc12)C(=O)Nc1ccc(OC(F)(F)F)cc1)c1cccs1 (stereo not given)	u	-14%	i	181%[11.3 µM]	11µM*
CCOc1ccc(-c2cc(C(=O)NCCCn3ccnc3)c3cc(Br)ccc3n2)cc1	14µM*	u	u	-18%	-92%
Cc1oc(-c2ccccc2Cl)nc1CS(=O)CC(=O)N1CCN(c2cccc(C(F)(F)F)c2)CC1 (stereo not given)	11µM*	-18%	x	x	-105%
COc1cc(CNC(=O)Nc2nc(C(N)CCc3ccccc3)cs2)cc(OC)c1OC (stereo not given)	u	0%	u	u	-88%
O=C1CN(CC(=O)N2CCCCC2)c2ccccc2O1	u	u	i	3%	22µM*
CN1CCCCC1COc1ccc2c(n1)CN(Cc1ccccc1F)C(=O)CO2 (stereo not given)	x	-9%[176 µM]	x	x	x
CC1CCC(NC(=O)Nc2cccs2)CC1 (stereo not given)	-12%	13µM*	i	45%	-11%
Cc1[nH]c2ccc(-c3n[nH]c(=S)n3C)cc2c1C	-14%	u	i	31%	-5%
CCCCn1c(=O)[nH]c(=O)c2c1nc(COC(=O)C=C(C)C)n2CC	x	29%	x	x	x
COc1ccc(-c2cc(OC(=O)c3cccc(Br)c3)c3c(C)oc(C)c3c(=O)c2)cc1	x	4.5µM*	x	x	x
NC(c1csc(NC(=O)Nc2ccccc2)n1)C1CCCCC1 (stereo not given)	u	8%	i	-6%	-82%
CCCC(=O)OCCNc1cc(Sc2nc3ccccc3[nH]2)c2nonc2c1[N+](=O)[O-]	u	u	u	u	6.3µM*
CCOC(=O)c1cc([N+](=O)[O-])cc([N+](=O)[O-])c1Sc1ncnc2nc[nH]c12	13µM*	-25%	x	u	-101%
O=C(O)c1ccccc1Nc1cc(Cl)c2nonc2c1[N+](=O)[O-]	1%	u	i	0%	7%
COc1cccc(/C=C(/CC(=O)O)c2nc3ccccc3o2)c1	x	2%	x	x	x
Cc1cc(OC(=O)c2c(C)cc(OC(=O)c3c(C)cc(O)cc3O)cc2O)cc(O)c1C(=O)O	-4%	35µM*	i	3%	-2%
O=C(Cn1sc2ccccc2c1=O)Nc1ccc(Br)cc1	u	u	u	-20%	-48%
C/C(=N\NC(=O)c1ccc(F)cc1)c1ccccn1	1.1µM*	10%	u	x	-44%
Cc1nc2c(C(=O)NCCc3ccc(Cl)cc3)cnn2c(C)c1Cc1ccc(F)cc1	7.1µM*	-37%	x	x	-95%
CC12CC3CC(C)(C1)CC(NCc1ccccn1)(C3)C2	x	-4%	x	x	x
COc1ccc2c(c1)CCc1c(C(=O)Nc3ccn(Cc4ccc(C)cc4)n3)noc1-2	-17%	-16%	18µM*	10µM*	-39%
CCc1ccc(NC(=O)CC(C)(C)CC(=O)O)cc1	x	22%	x	x	x
CCOC(=O)C1=C(CSc2nc3ccccc3s2)NC(=O)NC1c1ccc(OC)cc1 (stereo not given)	u	-7%	u	u	-53%
COC1=C(NCc2ccc3c(c2)OCO3)C(=O)C(OC)=C(NCc2ccc3c(c2)OCO3)C1=O	8%	8.9µM*	i	-21%	2%
Cc1cc(-n2c(SCC(=O)NCCC3=CCCCC3)nc3n[nH]c(C)c3c2=N)ccc1Cl	u	-2%	u	x	-79%
SMILES	TGFb inhibitor	ALOX12 inh	S2 tox	ATXN2 expr inh	HepG2 tox
COc1cc(C=C2CN(C)C(=O)C2=O)ccc1O	-3%	u	28µM*	x	-30%
O=c1oc2c(O)cccc2cc1-c1nc2ccccc2[nH]1	34%	u	x	9%	-34%
FC(F)(F)c1cccc(-n2nnnc2C2(N3CCOCC3)CCCC2)c1	x	-48%	x	x	x
COC(=O)COc1nc(-c2ccco2)c2c(c1C#N)CCC2	x	-13%	x	x	x
CCCCCCCCSC1=CC(=O)C(OC)=C(OC)C1=O	10µM*	u	u	x	7.1µM*
CCCCOc1cccc(C(=O)NC(=S)Nc2cccc(NC(=O)c3ccccc3Cl)c2)c1	0%	11µM*	i	6%	-31%
CCc1ccc(-c2cc(C(F)(F)F)n3nc(C(=O)NCc4cnn(C)c4)cc3n2)s1	x	-1%	x	x	x
CCc1ccc(C(=O)Nc2nc3ccccc3[nH]2)cc1	-13%	3%	i	5µM*	-62%

High-throughput results (PubChem BioAssay)
